Measurements published in PubChem BioAssay AID488789 (Broad Institute, 2010).
Results with a measured potency or affinity are listed apart. Results filed as inconclusive are left out. Calls of active or inactive are those of the source.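 How the source made its calls: active means samples whose fitted half-maximal inhibition concentration is no more than ten times the top valid dose tested; inconclusive means flat response between -70 and -30, or invalid curve fit; inactive means flat within 30 of zero, potency above limit, or signal rising.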

Each compound was assayed against Trypsin (Sus scrofa) (UniProt P00761) (assay: porcine trypsin inhibitors, dose response, selectivity assay for Rce1 protease inhibitor project, biochemical, quenched peptide fluorescence, cherry-pick (AID 488789;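 further: more negative means stronger trypsin inhibition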)). Settings: quenched peptide cleavage fluorescence; series mostly up to 10 µM.
Sequence of Trypsin (Sus scrofa) (P00761 whole entry, looked up): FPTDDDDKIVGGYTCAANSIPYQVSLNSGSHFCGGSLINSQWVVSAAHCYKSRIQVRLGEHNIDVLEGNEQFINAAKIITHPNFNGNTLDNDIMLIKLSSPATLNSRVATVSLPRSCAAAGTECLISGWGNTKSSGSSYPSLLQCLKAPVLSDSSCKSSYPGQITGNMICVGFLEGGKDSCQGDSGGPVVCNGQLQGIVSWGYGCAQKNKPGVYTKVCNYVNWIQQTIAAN

SMILES | outcome
O=C1NC2(C=Cc3c(ccc4ccccc34)O2)Oc2ccccc21 (stereo not drawn) | inactive
O=C1CN(C(=O)NCC(=O)N2CCCC2)c2ccccc2N1 | inactive
COC(C/C=C/C(=O)[C@H](C)OCc1ccccc1)OC | inactive
CCSc1nc2c(c(=O)[nH]1)C(c1ccccn1)C1=C(CC(C)(C)CC1=O)N2 (stereo not drawn) | inactive
O=C(O/N=C\c1ccc(N2CCCCC2)c([N+](=O)[O-])c1)c1cccc(C(F)(F)F)c1 | inactive
Cc1cc(NS(=O)(=O)c2ccccc2)c([N+](=O)[O-])cc1C | inactive
CC(C)c1c(C(=O)N/N=C/c2cccc3ccccc23)nnn1-c1nonc1N | inactive
c1ccc(Nc2cccc(Nc3ccccc3)n2)cc1 | inactive
Cc1cccc(N2C(=O)c3cccc4c(N5CCCCC5)c([N+](=O)[O-])cc(c34)C2=O)c1C | inactive
O=C(C[n+]1cc2ccccc2c2ccccc21)c1ccccc1 | inactive
O=C(CN(C1CCCCC1)C1CCCCC1)N1CCc2ccccc2C1 | inactive
CCCN(CCC)CCNC(=O)c1cc2c(-c3ccccc3F)nn(C)c2s1 | inactive
CN(C(=O)COC(=O)c1cc([N+](=O)[O-])ccc1Sc1ccccc1)C1CCS(=O)(=O)C1 (stereo not drawn) | inactive
COc1ccc([N+](=O)[O-])cc1CSc1ccccn1 | inactive
Cc1ccc(-c2nc(SCC(=O)N(C)C3CCS(=O)(=O)C3)[nH]c2-c2ccc(C)cc2)cc1 (stereo not drawn) | inactive
O=C(CCNS(=O)(=O)c1ccc2[nH]c(=O)oc2c1)NCc1ccccc1 | inactive
Cc1cc(C(=O)N/N=C/c2c3ccccc3cc3ccccc23)n[nH]1 | inactive
CCCC(=O)N1CCN(c2ccc(NC(=O)c3cc4ccccc4o3)cc2Cl)CC1 | inactive
CCOc1ccc(-n2c(SCc3ccc([N+](=O)[O-])cc3)nnc2-c2ccc(OC)cc2)cc1 | inactive

SMILES | outcome
CCOc1ccc(N(CC(=O)NC2CC3CCC2C3)S(=O)(=O)c2ccccc2)cc1 (stereo not drawn) | inactive
NCCCn1c(C(=O)c2cc(Cl)c(N)c(Cl)c2)c2ccc(C(F)(F)F)cc2[n+]1[O-] | inactive
Cc1ccc(NS(=O)(=O)c2ccc(NC(=O)N3CCCCC3)cc2)cc1 | inactive
CN(C)c1cc(O)c(C(=S)Nc2ccccc2)c(N(C)C)c1 | inactive
Cc1nc(N2CCOCC2)c2c(C)c(C(=O)Nc3ccccc3C(F)(F)F)sc2n1 | inactive
COc1cccc(C(=O)Nc2nnc(SCC(=O)NC3CCCC3)s2)c1 | inactive
CCn1nc(C)cc1C(=O)NC1CC(C)(C)Cc2c1cnn2-c1cccc(F)c1 (stereo not drawn) | inactive
Cc1cc(C(=O)N[C@H](c2ccccc2)[C@@]2(C)C[C@@H]2[C@@H](C)C(=O)Nc2ccc3ccccc3c2)n(C)n1 | inactive
Nc1nnnn1/N=C/c1cccc(OCc2ccccc2Cl)c1 | inactive
Cc1ccc2c(c1)sc[n+]2Cc1ccccc1 | inactive
COC(C[C@@H](O)C[C@H](O)[C@H](C)OCc1ccccc1)OC | inactive
CCn1c(C)nc2c(=O)oc3ccccc3c21 | inactive
Cc1cccc(-c2nnc(SCc3ccc(C#N)cc3)n2Cc2ccco2)c1 | inactive
COc1ccc(-c2c(C)oc3c(CN4CCN(C)CC4)c(O)ccc3c2=O)cc1 | inactive
CCN(CC)CCCN(Cc1cc2cc3c(cc2[nH]c1=O)OCO3)C(=S)NCCCN(C)C | inactive
COc1ccc2cc(C(=O)C3CCCN(C(=O)c4cc(=O)n(C)c(=O)n4C)C3)ccc2c1 (stereo not drawn) | inactive
CC(C)c1c(C(=O)N/N=C/c2ccsc2)nnn1-c1nonc1N | inactive
Cc1ccsc1/C=N/NC(=O)c1nnn(-c2nonc2N)c1C(C)C | inactive
O=C1CN(S(=O)(=O)c2ccc([N+](=O)[O-])cc2)CC(=O)N1 | inactive
